Compound activity: PubChem, National Center for Advancing Translational Sciences (NCATS)
CtBP-E1A blk: inhibitors of CtBP/E1A interaction. actives 0.49% (n = 340,000). AlphaScreen GST-E1A/His-CtBP binding, 1536-well; active compounds read low. activity change, % (test concentration not listed); in the data active = activity change below about -65%; inconclusive = mostly about -30% to -63%
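Steps: dispense buffer (Tris pH 8.0, NaCl 300 mM, TCEP 1 mM, BSA, Tween 20); add 5X protein mix (GST-E1A, His-CtBP, 125 nM each); pin 23 nL compound; 2 h at 37 °C, dark; add 5X beads (50 ug/mL); 1 h; read.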
RORgamma inh: blocks mouse ROR gamma transcriptional activity; Drosophila S2 Gal4-RORgamma UAS-luciferase reporter, 20 h; Potency, µM (titrated, usually from 53.6 µM), actives largely listed as inhibitors; actives 5.4% (n = 310,000); AID 2551; note: nearly all actives have a fitted effect of over 60% in size
Target sequence (P51450 whole entry, looked up, the tested form may be a part): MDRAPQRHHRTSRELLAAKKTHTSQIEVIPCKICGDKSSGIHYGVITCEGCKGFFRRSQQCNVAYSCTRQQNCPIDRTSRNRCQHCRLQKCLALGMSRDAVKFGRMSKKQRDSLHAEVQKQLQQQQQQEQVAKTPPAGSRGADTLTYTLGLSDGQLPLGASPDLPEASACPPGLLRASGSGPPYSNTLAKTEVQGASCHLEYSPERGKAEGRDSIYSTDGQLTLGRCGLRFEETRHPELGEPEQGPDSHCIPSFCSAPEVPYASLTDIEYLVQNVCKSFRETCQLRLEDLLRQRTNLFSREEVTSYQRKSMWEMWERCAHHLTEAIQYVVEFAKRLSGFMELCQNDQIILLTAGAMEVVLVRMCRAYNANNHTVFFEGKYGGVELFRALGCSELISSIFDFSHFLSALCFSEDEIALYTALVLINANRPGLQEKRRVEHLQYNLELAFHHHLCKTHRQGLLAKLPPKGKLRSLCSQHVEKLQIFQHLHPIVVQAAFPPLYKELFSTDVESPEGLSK
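Drosophila S2 cells stably expressing Gal4-DBD/mouse RORγ fusion under metallothionein promoter plus UAS-luciferase; compound 1 h, then 700 uM CuSO4 induction for 20 h at ambient temperature; inhibition read as reduced luminescence.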
VP16 counter: counter-screen for ROR gamma inhibitors: Gal4-VP16 reporter. actives 3.5% (n = 310,000). AID 2546. Potency, µM (highest dose often 53.6 µM), usual class: inhibitors. Drosophila S2 Gal4-VP16 UAS-luciferase, luminescence, 20 h;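 note: Gal4-VP16 expression switched on by copper sulfate through the metallothionein promoter; nearly all actives have a fitted effect of over 50% in size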
Six1-Eya2 blk: inhibitors of human Six1/Eya2 interaction; actives 0.56% (n = 360,000); activity change, % (concentration not given with the values); AID 651725; Q15475+O00167; AlphaScreen GST-Six1/His-Eya2 binding, biochemical; active compounds read low; in the data active = activity change below about -65%; inconclusive = mostly about -30% to -63%
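Six1/Eya2 binding was read as AlphaScreen signal after compounds were pinned into GST-Six1 plus His-tagged Eya2 (5X stock 250/500 nM) in pH 8.0 Tris/NaCl/TCEP buffer, beads added, then incubated 1 h, 37 C, dark.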
p53 reactivator: restores transcriptional activity of mutant p53. H1299 p53-A138V BP100-luciferase reporter, luminescence, 24 h. Potency, µM (highest dose often 92.2 µM), hits mostly activators. actives 0.063% (n = 320,000); note: nearly all actives have a fitted effect of over 45% in size
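H1299 (p53-null), stable ts p53-A138V + BP100-Luc; 1000 cells/well, Opti-MEM/10% FBS; cpd 4 pt, 1:5; 24 h, 37 deg C, 5% CO2; detection reagent 10 min RT; luminescence.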
Numbers stand for hits; – = inactive; ? = inconclusive; · = no result shown; [ ] = dose if it differs, or a comment. Most compounds without a hit are left out; they make up all but 5.4% or so of the library. Unless noted, calls come from the whole dose curve; as a rule, active = well fitted curve in the direction sought with a large enough effect; inconclusive = small, poorly fitted or top-dose-only effect, or another doubt; inactive = no such curve, though single readings can be large; an effect the other way counts as inactive or inconclusive.

SMILES	CtBP-E1A blk	RORgamma inh	VP16 counter	Six1-Eya2 blk	p53 reactivator
O=C(CNC(=S)NC(=O)C1CCCCC1)c1ccccc1	–	7.9µM	?	–	?
O=C(Nc1nc2n(n1)C(c1ccc(Cl)cc1)CC(c1ccc(Cl)cc1)N2)c1ccco1 (stereo not drawn)	–	3.16µM	3.55µM	–	–
COc1ccccc1C(=O)N1CCN(S(=O)(=O)c2ccccc2)CC1	–	11.2µM	–	–	–
COc1ccc(/C=C/C(=O)c2ccc(NC(=O)c3cccs3)cc2)cc1OC	–	2.5µM	–	–	?
Cc1cccc(NC(=S)N/N=C/C(C)c2ccccc2)c1C (stereo not drawn)	–	1.26µM	7.94µM	–	–
Cc1ccc(NC(=O)CN(C)CC(=O)Nc2sc3c(c2C(N)=O)CCC3)cc1	–	16µM	?	–	–
Cc1ccc(N=Cc2c(C)[nH]n(-c3nc4ccccc4[nH]3)c2=O)cc1	–	2.8µM	11µM	?	?
NC(=S)NN=Cc1nccc2c(N)cccc12	-88.4	·	·	-92.9	·
CC(C)c1ccc(OCc2ccc(C(=O)N(C)C)o2)cc1	–	–	?	–	–
O=C(CCC(=O)Nc1ccc(Br)cc1)N/N=C/c1ccccc1O	–	?	?	–	–
O=C(O)c1cccc(NC(=S)N/N=C/c2cccc(O)c2)c1	–	–	–	–	–
Nc1c(C(O)(C(F)(F)F)C(F)(F)F)cc(C(O)(C(F)(F)F)C(F)(F)F)c2ccccc12	–	?	?	–	–
CCOC(=O)N1CCN(C(=O)c2ccc3c(=O)n(Cc4ccccc4)c(=S)[nH]c3c2)CC1	–	12.6µM	?	–	–
O=c1c(Br)c(N2CCCC2)cnn1-c1ccccc1	–	–	–	–	?
CC(C)Oc1cccc(C(=O)NC2=NCCS2)c1	–	?	–[10 µM]	–	?
Cc1ccccc1NC1=C(Cl)C(=O)OC1OC(=O)c1ccco1 (stereo not drawn)	–	10µM	–	–	?
CC(C)(C)CC(C)(C)N1CNC(=S)NC1	·	10µM	?	–	–
Cc1cccc(C)c1NC(=S)NCCc1ccccn1	–	1.4µM	2.8µM	–	–
CCOC(=O)C1=C(COC(=O)C2CC(=O)N(c3ccccc3F)C2)NC(=O)NC1C (stereo not drawn)	–	·	·	–	–
COCCNc1nc2c(c(=O)n(C)c(=O)n2C)n1Cc1cccc(C(F)(F)F)c1	–	–	3.16µM	–	–
C=CCNC(=S)NNC(=O)c1ccc([N+](=O)[O-])cc1	·	–	?	–	–
Cc1nn(-c2ccccc2)cc1/C=N/NC(N)=S	–	2.51µM	4.47µM	–	–
NS(=O)(=O)c1ccc(CCNC(=O)c2cc(-c3ccc(Br)cc3)nc3ccccc23)cc1	·	3.55µM	?	–	–
CC(C)(C)c1ccc(C(=O)N2CCC(=O)N(C(CO)Cc3ccccc3)CC2)cc1 (stereo not drawn)	–	?	–	–	–
N#C/C(=C(\O)c1cc(Cl)sc1Cl)c1nc2ccccc2[nH]1	–	2.5µM	?	–	–
SMILES	CtBP-E1A blk	RORgamma inh	VP16 counter	Six1-Eya2 blk	p53 reactivator
CCOC(=S)SCC(=O)Nc1nc(C)c(C)s1	·	13µM	?	–	–
CC(=C/c1ccccc1)/C=N/n1c(-c2ccncc2)n[nH]c1=S	–	?	–	–	–
COc1ccc(CCNC(=O)c2ccc(CNc3nc(=S)[nH]c4ccccc34)cc2)cc1OC	–	–	–	–	–
O=C(/C=C/c1cccs1)NC(=S)NNC(=O)c1ccccc1O	-94.1	?	–	-75.7	–
COc1ccccc1-c1cc(C(F)(F)F)nc(S(=O)(=O)CCCC(=O)NCc2ccc(F)cc2)n1	–	8.9µM	?	–	–
Cc1cc(-c2ccccc2)c2c(=O)n(-c3ccccc3)[nH]c2n1	–	–	–	–	·
CC(C)(C)n1ncc2c(=O)n(CC(=O)OCc3ccccc3)cnc21	–	8.9µM	1.6µM	–	–
CCn1c(-c2ccco2)nc2ccccc21	–	–[0.365 µM]	·	–	?
COc1cccc(OCCNC(=O)CSc2ccc(C(F)(F)F)cc2[N+](=O)[O-])c1	–	–	3.55µM	–	–
O=C(CCc1ccccc1)NCC(=O)N/N=C/c1ccc(O)cc1O	·	–	–	-66	–
COCCNC(=S)N/N=C(\C)c1ccc(Cl)c(Cl)c1	–	2.8µM	4.5µM	–	–
COc1ccc(NC(=O)C2=CC(c3ccc(C)cc3)=NS(=O)(=O)N2C)cc1OC	–	?	–	–	–
S=c1[nH]nc(-c2ccncc2)n1/N=C/c1ccccc1	–	?	?	–	?
C/C(O)=C(/C#N)c1nc2ccccc2[nH]1	–	7.9µM	?	–	–
CCCOC(=O)c1cccc(NC(=O)c2cccnc2)c1	–	–	–	–	–
O=C(NC(=S)Nc1nc2ccccc2s1)c1cccs1	–	?	?	–	?
NC(=O)C1CCN(c2nc(-c3ccc4ccccc4c3)cs2)CC1	·	·	·	·	–
COc1ccccc1NS(=O)(=O)c1cc(NC(=O)c2ccc(Cl)nc2)ccc1Cl	–	–	20µM	?	–
CCOc1ccc2nc(S(=O)(=O)NC(=O)C3(C)CCN3C(=O)c3cccc(F)c3)sc2c1 (stereo not drawn)	–	·	·	–	·
COc1ccccc1P(=O)(c1ccccc1)c1ccc([N+](=O)[O-])cc1 (stereo not drawn)	–	–	–	–	–
CC(=O)Nc1ccc(S(=O)(=O)NNC2=NS(=O)(=O)c3ccccc32)cc1	–	10µM	–	–	–
O=S(=O)(Nc1cc(Sc2ncn[nH]2)c(O)c2ccccc12)c1ccccc1	–	7.9µM	7.1µM	–	–
CC(C)N1CCc2c(sc(NC(=O)c3ccc(S(=O)(=O)N4CCCCC4C)cc3)c2C(N)=O)C1 (stereo not drawn)	–	?	14µM	–	?
COc1ccc(OC)c2sc(NNC(=O)C3COc4ccccc4O3)nc12 (stereo not drawn)	–	?	–	–	–
Cc1cccc(/C=N/n2c(-c3ccncc3)n[nH]c2=S)c1	–	11µM	?	–	–
SMILES	CtBP-E1A blk	RORgamma inh	VP16 counter	Six1-Eya2 blk	p53 reactivator
CN(Cc1ccccc1)C(=O)c1[nH]cnc1C(=O)N[C@@H](CCCCNC(=O)OC(C)(C)C)C(=O)OC(C)(C)C	·	7.08µM	?	–	–
CCOc1cc(N2CCOCC2)c(OCC)cc1NC(=O)COC(=O)c1c(C)noc1C	–	·	·	–	·
CCN(CCNC(=O)Cn1c(=O)sc2ccccc21)c1ccccc1	–	–	–	–	–
COc1cccc(/C=N/NC(=O)c2cc(-c3cccn3C)n[nH]2)c1O	-90	1µM	2.8µM	-90	–
COCCNC(=S)N1CCC(NC(=O)c2ccco2)CC1	–	–	–	–	–
O=C(N/C(=C/c1ccc(Br)cc1)C(=O)N1CCCCC1)c1ccccc1F	–	–	–	–	–
CCCC(=O)NC(c1ccc(N(C)C)cc1)c1c(O)ccc2ccccc12 (stereo not drawn)	–	?	–	–	–
CN(c1ccccc1)S(=O)(=O)c1cccc(C(=O)Nc2nn[nH]n2)c1	–	–	–	–	–
Cn1ccnc1SCC(=O)Nc1nc2c(F)c(F)c(F)cc2s1	–	–	–	–	–
